Bioassay records: PubChem, National Center for Advancing Translational Sciences (NCATS)
Most compounds without a hit are left out; they make up all but 12% or so of the library.
Sfp PPTase inh – Sfp phosphopantetheinyl transferase inhibition. Potency, µM, for the others: largest response in the series, negative = inhibition, actives largely listed as inhibitors. Q9F4F7. AID 1490. 3.5% of 310,000 active. Biochemical Sfp PPTase activity, qHTS;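 also: the enzyme is Sfp with the accession as filed and its product quenches rhodamine fluorescence; 0% = enzyme reaction without inhibitor and -100% = no enzyme wells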
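Sfp 15 nM + cpd, 15 min RT; start w/ rhodamine-CoA 5 uM, BHQ-2-YbbR 12.5 uM (final); 50 mM Hepes pH 7.6, 10 mM MgCl2, 0.01% NP-40, 0.01% BSA; read 525/598 nm at 0 and 30 min.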
JMJD2A Tudor inh – inhibitors of human JMJD2A Tudor domain | O75164 | AlphaScreen JMJD2A-Tudor / H3K4me3 peptide binding | Potency, µM (series often up to 114 µM), for inactives: at the highest dose activity change, negative = inhibition, usual class: inhibitors | 4.4% of 390,000 active | AID 504339; also: % is scaled to controls: 0 for no effect and ±100 for the full control effect; nearly all actives have a fitted effect of over 50% in size
L3MBTL1 inh – L3MBTL1 (human) inhibition | Q9Y468 | AlphaScreen L3MBTL1–H3K9me1 peptide binding | Potency, µM (doses to about 57.1 µM), without a hit: top-dose activity, negative = inhibition, hits mostly inhibitors | 0.66% of 230,000 active | AID 485360; also: % is scaled to controls: 0 for no effect and ±100 for the full control effect; nearly all actives have a fitted effect of over 60% in size
Target sequence (Q9Y468 whole entry, looked up): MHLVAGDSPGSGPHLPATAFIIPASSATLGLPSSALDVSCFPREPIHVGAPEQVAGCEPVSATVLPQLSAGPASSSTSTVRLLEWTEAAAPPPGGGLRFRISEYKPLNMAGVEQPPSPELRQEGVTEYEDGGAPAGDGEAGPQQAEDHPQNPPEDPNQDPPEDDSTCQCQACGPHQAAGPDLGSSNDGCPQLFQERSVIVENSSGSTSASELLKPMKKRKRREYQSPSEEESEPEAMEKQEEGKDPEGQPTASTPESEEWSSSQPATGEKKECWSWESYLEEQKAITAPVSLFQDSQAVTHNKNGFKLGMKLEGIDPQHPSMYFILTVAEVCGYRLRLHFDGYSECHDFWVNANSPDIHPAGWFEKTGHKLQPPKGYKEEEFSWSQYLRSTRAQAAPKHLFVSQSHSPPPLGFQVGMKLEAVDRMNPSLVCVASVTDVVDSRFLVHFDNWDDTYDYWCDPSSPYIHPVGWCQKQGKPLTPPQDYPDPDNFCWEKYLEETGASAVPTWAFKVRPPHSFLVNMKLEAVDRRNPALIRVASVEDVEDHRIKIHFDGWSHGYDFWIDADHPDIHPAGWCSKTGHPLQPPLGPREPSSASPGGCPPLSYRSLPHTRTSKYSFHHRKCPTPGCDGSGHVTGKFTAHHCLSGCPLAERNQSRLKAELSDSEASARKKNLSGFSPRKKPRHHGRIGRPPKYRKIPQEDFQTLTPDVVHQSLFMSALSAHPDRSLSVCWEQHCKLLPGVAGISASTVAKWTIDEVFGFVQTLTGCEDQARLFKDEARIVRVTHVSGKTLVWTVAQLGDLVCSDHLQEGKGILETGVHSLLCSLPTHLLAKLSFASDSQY
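L3MBTL1 (50 nM) pre-complexed 30 min with biotinylated H3(1-15)K9me1 peptide (75 nM), then compounds added for 30 min at room temperature; AlphaScreen streptavidin donor/nickel chelate acceptor beads (10 ug/mL final) read after 30 min dark incubation.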
HP1b binding inh – inhibitors of HP1-beta chromodomain binding to methylated histone tails | AlphaScreen HP1-beta / biotin-H3K9me3 peptide binding | 0.56% of 390,000 active | P83916 | AID 540317 | Potency, µM (doses to about 114 µM), for the others: at the highest dose activity change, negative = inhibition, hits mostly inhibitors; also: nearly all actives have a fitted effect of over 70% in size
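AlphaScreen: HP1-beta (50 nM) preformed 30 min with biotin-H3(1-18)K9me3 peptide (50 nM) in PBS pH 7.4, 0.01% Tween-20. Compound added for 30 min at RT, then streptavidin donor/nickel chelate acceptor beads (10 ug/mL) for 30 min.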
BAZ2B inh – inhibitors of human BAZ2B bromodomain; AlphaScreen BAZ2B-H3K14Ac peptide displacement; Potency, µM (highest dose often 114 µM), inactives show at the top dose activity change, negative = inhibition, usual class: inhibitors; 4.4% of 360,000 active; AID 504333; also: % is scaled to controls: 0 for no effect and ±100 for the full control effect; nearly all actives have a fitted effect of over 60% in size
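Complex of BAZ2B and biotin-H3K14Ac (50 nM apiece) forms over 30 min at RT, then faces library compounds up to 110 uM for another 30 min; AlphaScreen beads added, 20 min dark incubation, luminescence read.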
G9a block – blocks human histone lysine methyltransferase G9a; Q96KQ7; G9a H3K9 monomethylation, AlphaScreen, 2 h; Potency, µM (highest dose often 102 µM), without a hit: at the top dose activity, negative = inhibition, hits mostly inhibitors; 8.8% of 350,000 active; AID 504332; also: % is scaled to controls: 0 for no effect and ±100 for the full control effect; nearly all actives have a fitted effect of over 75% in size
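Methyltransferase reactions run at room temperature for 2 h (20 nM enzyme, 500 nM biotin-H3K9 peptide, 20 uM SAM) after a 15 min compound preincubation; product detected by AlphaScreen beads and anti-H3K9me1 antibody.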
Starred values were filed as active, the others as inactive; ? = inconclusive; . = no result shown; ! = not confirmed by another sample; [ ] = remark or other dose. Calls follow the shape of the dose curve; as a rule, active = well fitted curve in the direction sought with a large enough effect; inconclusive = small, poorly fitted or top-dose-only effect, or another doubt; inactive = no such curve, though single readings can be large; an effect the other way counts as inactive or inconclusive. Potency is read from the fitted curve at half-maximal effect.

SMILES	Sfp PPTase inh	JMJD2A Tudor inh	L3MBTL1 inh	HP1b binding inh	BAZ2B inh	G9a block
Cc1ccc(CNC(=O)c2cc3c(=O)n(Cc4cccnc4)ccc3nc2C)cc1	.	-15%	.	29%	-15%	0%[59 µM]
CCNc1ccc(Br)cc(C(=O)/C=C/c2ccc(Cl)cc2)c1=O	40µM*	45µM*	-18%	-35%	10µM*	10µM*
O=C(c1ccc2c(c1)N(Cc1ccccc1F)C(=O)c1ccccc1S2=O)N1CCN(c2ccccc2)CC1 (centres undefined)	.	-19%	.	10%	-30%	-38%[59 µM]
C[C@@H](C1[C@@H](O)CC2C3C=CC4C[C@@H](O)CC[C@]4(C)[C@H]3CC[C@@]21C)[C@@H]1CCCCN1 (some centres undefined)	4%	.	.	.	.	.
CSc1nc(N2CCN(CCO)CC2)c2sc3nc(-c4ccco4)c4c(c3c2n1)CCC4	-17%	.	-7%	.	.	-14%[59 µM]
COC(=O)c1c(NC(=O)COC(=O)c2ccc(NC(=O)CC#N)cc2)sc2c1CCCCC2	-24%	45µM*	?	-17%	45µM*	-2%[59 µM]
N#C/C(C(N)=O)=c1/ccc2c(c1)N1C3=C(CCCC3)CC3CCCCC31N=2 (centres undefined)	?	6.3µM*	.	10µM*	3.5µM*	4µM*
CCOc1ccc(NC(=O)c2c(NCc3cc(OC)c(OC)cc3OC)sc3c2CCCC3)cc1	.	25µM*	.	?	25µM*	13µM*
CCCCn1c(SCC(=O)NCCCOC)nc2c(sc3ccccc32)c1=O	.	-4%	.	69%	23%	21%[59 µM]
CCOC(=O)CNC(=O)O[C@H]1C(=O)c2ccc(OC)cc2O[C@@H]1c1ccc2c(c1)OCO2	8%	.	.	.	.	.
COC(=O)c1ccc(C2c3c(-c4ccccc4O)n[nH]c3C(=O)N2Cc2cccnc2)cc1 (centres undefined)	.	?	.	8%	-15%	-4%[59 µM]
CC(=O)N(C)c1ccc(N=Nc2c(C)[nH]n(C(N)=S)c2=O)cc1	?	-15%	.	44%	-13%	8%[59 µM]
CCOc1cccc2sc(N(CCCN(C)C)C(=O)c3ccc(S(=O)(=O)N(CC)Cc4ccccc4)cc3)nc12	50µM*	32µM*	.	-9%	?	40µM*
O=C(CN1C(=O)S/C(=C/c2ccccn2)C1=O)N1CCOCC1	12%	-6%	.	13%	-24%	2%
O=C1C(=O)N(CCN2CCOCC2)C(c2cccnc2)/C1=C(/O)c1ccc(Cl)cc1 (centres undefined)	12%	-14%	5%	35%	-20%	50µM*
CN(C)c1oc(-c2ccccc2Cl)nc1C#N	15%	-21%	.	-44%	?	?
CCOc1cc(OCC)c(C(=O)CCC(=O)O)cc1OCC	29%	.	.	.	.	?
COc1ccc2[nH]c(=O)c(CN(C(=O)c3cccc(Cl)c3)c3ccccc3OC)cc2c1	.	-12%	.	15%	-10%	14µM*
CS(=O)(=O)Nc1nnc(SCC(=O)N(c2ccccc2)c2ccccc2)s1	5%	-13%	13%	25%	-31%	50µM*
COc1cc(C(=O)O[C@@H]2CC3CC[C@]2(C)C3(C)C)ccc1O	23%	.	.	.	.	.
Cc1nn(CC(=O)N2CCN(C34CC5CC(CC(C5)C3)C4)CC2)c(C)c1[N+](=O)[O-]	20%	5%	.	33%	0%	25µM*
Cc1cc(/C=C2\NC(=S)N(C)C2=O)ccc1N1CCCC1	0%	89µM*	-17%	22%	40µM*	3%
COc1ccc(NC(=O)CC2C(=O)N(c3ccc(OC)cc3)C(=O)N2C2CCCCC2)cc1 (centres undefined)	.	-17%	.	53%	-11%	?
CCN(c1ccccc1)S(=O)(=O)c1cc2c(cc1C)N(C)CCO2	10%	?	-17%	2%	?	79µM*
O=C(O)c1ccc(/C=N/NC(=O)c2ccc(CN3c4cccc5cccc(c45)S3(=O)=O)cc2)cc1	-15%	?	.	-6%	50µM*	-4%[59 µM]
SMILES	Sfp PPTase inh	JMJD2A Tudor inh	L3MBTL1 inh	HP1b binding inh	BAZ2B inh	G9a block
CN(C)c1ccc(Nc2nc(N)c([N+](=O)[O-])c(N3CCOCC3)n2)cc1	?	?	-14%	?	35µM*	7.1µM*
CC(=O)c1ccc(NS(=O)(=O)c2cc(-c3cc(C)no3)ccc2C)cc1	.	-26%	.	32%	2%	-2%[59 µM]
COC(=O)C1=COC(C)C2CN3CCc4c([nH]c5cc(OC)c(OC)cc45)C3CC12 (centres undefined)	3%	25µM*	.	?	50µM*	-32%[12.7 µM]
COc1ccc(C(=O)NCCc2sc(-c3cccc(F)c3)nc2C)cc1	.	-8%	.	28%[57 µM]	-1%	-4%[59 µM]
C/C(=N\Nc1ccc(Cl)c(C(=O)O)c1)c1ccc[nH]1	11%	?	28µM*	11%	?	25µM*
Cn1c(SCC(=O)c2ccccc2)nnc1-c1ccncc1	24%	-20%	?	32%	2%	20%[59 µM]
COC(=O)C1=C(CS(=O)(=O)c2cc(Cl)ccc2OC)NC(=O)NC1c1ccccc1 (centres undefined)	.	-12%	.	17%	-7%	-1%[59 µM]
CC(C)(C)c1n[nH]c2c1CCCC2	18%	89µM*	1%	-6%	-7%	5%
C[n+]1cn(CC(O)COCc2ccccc2)c2ccccc21 (centres undefined)	-13%	-10%	11%	22%	?	.
CCOc1ccc(-n2c(C)cc(/C=N/NC(=O)C(N)=O)c2C)cc1	-12%	-35%	-1%[11.4 µM]	-4%	?	?
CNC(=S)Nc1ccc(C)c(NC(=S)NC)c1	-25%	-15%	-8%	?	-26%	28µM*
C/C=C/c1ccc(OCC(=O)Nc2cc(OC)c(OC)c(OC)c2)c(OC)c1	-15%	?	-5%	1%	.	1%
C=CCn1c(COc2ccc(F)cc2)nnc1SCC(=O)NC(=O)NCc1ccco1	-26%	?	?	9%	?	?
O=C(NCCNCc1ccccc1)c1ccco1	.	25µM*	.	-11%[57 µM]	.	.
NS(=O)(=O)c1ccc(CCNC(=O)C2CCN(C(=O)Nc3ccccc3)CC2)cc1	.	-8%	-2%	52%	.	.
C=C1C(=O)C=C2CN(C(=O)c3ccccc3)[C@@](Cc3ccc(F)cc3)(C(=O)OC)[C@@H]12	10µM*	-29%	-5%	11%	-7%	8.9µM*
CC1CCN(S(=O)(=O)N2CCCC(C(=O)NCc3ccc(F)cc3)C2)CC1 (centres undefined)	5%	11µM*	.	-20%[57 µM]	-12%	13%
CCCCNC(=S)Nc1ccc2nc(N3CCN(CC)CC3)cc(C)c2c1	-13%	?	.	12%	?	?
CCc1ccc(S(=O)(=O)/N=C2\C=C(Nc3cccc(C(=O)O)c3)C(=O)c3ccccc32)cc1	-18%	18µM*	.	?	10µM*	14µM*
Cc1cc(Cl)c(OCCCN2CCCCC2)c(Br)c1	-5%	28µM*	-6%	?	50µM*	?
O=C1NN(c2cccc(Br)c2)C(=O)/C1=C\c1ccccc1	79µM*	-33%	.	0%	-35%	20µM*
